Laboratory results taken from PubChem BioAssay (Tox21).
Records with an inconclusive call do not appear. Calls of active or inactive are those of the source. Unless noted, calls follow the shape of the dose curve; as a rule, active = well fitted curve in the direction sought with a large enough effect in the repeat runs; inconclusive = weak or mixed curves; inactive = no such curve, though single readings can be large; an effect the other way counts as inactive or inconclusive.

What was measured:
[1] = qHTS assay to identify small molecule agonists of the estrogen receptor beta (ER-beta) signaling pathway - cell viability counter screen (AID 1259380); conditions: ER-beta-bla HEK293T viability, CellTiter-Glo luminescence, 16 h; series mostly up to 92.4 µM; also: nearly all actives have a fitted effect of over 30% in size; also: potency is read from the fitted curve at half-maximal effect
Outline: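 Cells used were ER-beta-UAS-bla HEK293T in medium with 2% charcoal-stripped FBS. They were treated for 16 hr at 37C. Viability came from CellTiter-Glo luminescence.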

[2] = qHTS assay to identify small molecule antagonists of the estrogen receptor beta (ER-beta) signaling pathway - cell viability counter screen (AID 1259382); conditions: ER-beta-UAS-bla HEK293T viability, CellTiter-Glo luminescence, 16 h; series mostly up to 92.4 µM; also: nearly all actives have a fitted effect of over 55% in size; also: potency is read from the fitted curve at half-maximal effect
Outline: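 Agonist-stimulated (1nM E2) ER-beta-UAS-bla HEK293T cells are incubated with library compounds for 16 hr at 37C. Cell viability is then assessed in the reporter-assay wells by adding CellTiter-Glo and reading luminescence after 30 min.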

[3] = qHTS assay to identify small molecule agonists or antagonists of the thyroid stimulating hormone receptor (TSHR) signaling pathway - wild type cell line counter screen (AID 1259384; calls by dose curve); conditions: HEK293 wild type, cAMP HTRF counter-screen; series mostly up to 92.4 µM
Outline: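 Wild-type Hek293 cells, 800/well, 18 h at 37C, then compound with Ro20-1724 for 30 min RT. cAMP by HTRF (cAMP-d2/anti-cAMP cryptate), 1 h RT, fluorescence read. 15 concentrations, triplicates.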

[4] = target: Thyrotropin receptor (Homo sapiens) (UniProt P16473); test: qHTS assay to identify small molecule antagonists of the thyroid stimulating hormone receptor (TSHR) signaling pathway (AID 1259385; calls by dose curve; also: nearly all actives have a fitted effect of over 20% in size; also: potency is read from the fitted curve at half-maximal effect); conditions: TSHR-HEK293 cAMP HTRF, TSH-stimulated antagonist mode; series mostly up to 92.4 µM
Outline: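 TSHR-HEK293 cells (800/well) plated 18 h, then compounds with Ro20-1724 and TSH at 1.5 ng/mL final, 30 min at room temperature. cAMP quantified by HTRF (cAMP-d2/anti-cAMP-cryptate, 1 h); 15 concentrations in triplicate.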

[5] = target: Progesterone receptor (Homo sapiens) (UniProt P06401); test: qHTS assay to identify small molecule agonists of the progesterone receptor (PR) signaling pathway (AID 1346784; calls by dose curve; also: nearly all actives have a fitted effect of over 30% in size); conditions: PR-UAS-bla HEK293T, beta-lactamase FRET ratio, 16 h; series mostly up to 92.4 µM
Outline: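 PR-UAS-bla HEK 293T cells carrying a UAS-driven beta-lactamase reporter were seeded in medium with 2% charcoal-stripped FBS, preincubated 6 hr at 37C, then exposed to compounds in DMSO for 16 hr; agonism was read by LiveBLAzer B/G FRET fluorescence.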

[6] = target: Progesterone receptor (Homo sapiens) (UniProt P06401); test: qHTS assay to identify small molecule antagonists of the progesterone receptor (PR) signaling pathway (AID 1346795; active = well fitted inhibition curve with a large enough effect in the signal ratio in the repeat runs, not every such curve was filed as active; the % refers to the signal ratio; also: potency is read from the fitted curve at half-maximal effect); conditions: PR-UAS-bla HEK293T, beta-lactamase FRET ratio, 16 h; series mostly up to 92.4 µM
Outline: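 PR-UAS-bla HEK293T cells carrying a UAS-driven beta-lactamase reporter were plated in medium with 2% charcoal-stripped FBS and rested 6 hr at 37C. Compounds were added with 1 nM R5020 (final) for 16 hr, then FRET substrate loaded 2 hr at room temperature.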

[7] = qHTS assay to identify small molecule antagonists of the progesterone receptor (PR) signaling pathway - cell viability counter screen (AID 1346798); conditions: PR-UAS-bla HEK293T viability, CellTiter-Glo luminescence, 16 h; series mostly up to 92.4 µM; also: nearly all actives have a fitted effect of over 50% in size; also: potency is read from the fitted curve at half-maximal effect
Outline: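 PR-UAS-bla HEK293T cells in medium with 2% charcoal-stripped FBS were treated with compounds plus R5020 for 16 hr at 37C. Cell viability was then read by CellTiter-Glo luminescence after 30 min at room temperature in the same wells.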

[8] = qHTS assay to identify small molecule agonists of the estrogen receptor alpha (ER-alpha) signaling pathway in the presence of an antagonist - cell viability counter screen (AID 1259386); conditions: VM7Luc4E2 viability, CellTiter-Fluor fluorescence, 22 h; series mostly up to 92.4 µM;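 also: cells exposed to compounds for 22 h at 37 °C before the viability read; nearly all actives have a fitted effect of over 30% in size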; also: potency is read from the fitted curve at half-maximal effect
Outline: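 ICI-182,780 at 10.0nM final accompanies the compound titration (15 concentrations, 22hr, 37C) on VM7Luc4E2 cells. The CellTiter-Fluor fluorescence readout runs in the same wells as the luciferase assay.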

[9] = target: Estrogen receptor (Homo sapiens) (UniProt P03372); test: qHTS assay to identify small molecule agonists of the estrogen receptor alpha (ER-alpha) signaling pathway in the presence of an antagonist (AID 1259383; calls by dose curve; also: top concentration of the series differs between compounds; nearly all actives have a fitted effect of over 15% in size); conditions: VM7Luc4E2 cells, ERE-luciferase, +ICI-182,780, 22 h; series mostly up to 92.4 µM
Outline: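 Using VM7Luc4E2 cells seeded 24hr before treatment, antagonist ICI-182,780 (10.0nM final) was added, followed by compounds at 15 concentrations. Plates incubated 22hr; ONE-Glo luminescence quantified reporter activity.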
% is scaled to controls: 0 for no effect and ±100 for the full control effect.

Chain of Thyrotropin receptor (Homo sapiens) (P16473 whole entry, looked up): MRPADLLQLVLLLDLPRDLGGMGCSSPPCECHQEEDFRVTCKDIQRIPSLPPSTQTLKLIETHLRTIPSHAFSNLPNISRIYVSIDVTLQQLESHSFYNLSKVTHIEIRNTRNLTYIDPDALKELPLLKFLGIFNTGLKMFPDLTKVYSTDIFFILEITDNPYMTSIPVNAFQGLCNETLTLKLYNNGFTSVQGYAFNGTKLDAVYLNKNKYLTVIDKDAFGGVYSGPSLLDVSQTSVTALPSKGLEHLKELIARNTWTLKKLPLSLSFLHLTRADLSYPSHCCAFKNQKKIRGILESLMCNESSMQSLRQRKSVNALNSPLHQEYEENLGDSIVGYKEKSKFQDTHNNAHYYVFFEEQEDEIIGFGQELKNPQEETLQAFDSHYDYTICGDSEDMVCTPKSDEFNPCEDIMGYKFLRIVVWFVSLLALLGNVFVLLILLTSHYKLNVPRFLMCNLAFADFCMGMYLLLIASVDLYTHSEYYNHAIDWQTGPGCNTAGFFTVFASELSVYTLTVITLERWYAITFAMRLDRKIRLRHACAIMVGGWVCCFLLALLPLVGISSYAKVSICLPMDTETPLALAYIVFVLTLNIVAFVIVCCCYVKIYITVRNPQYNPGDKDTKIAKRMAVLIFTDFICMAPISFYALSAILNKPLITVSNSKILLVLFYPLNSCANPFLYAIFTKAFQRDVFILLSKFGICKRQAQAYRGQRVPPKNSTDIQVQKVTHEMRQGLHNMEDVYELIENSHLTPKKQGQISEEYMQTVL
Chain of Progesterone receptor (Homo sapiens) (P06401 whole entry, looked up): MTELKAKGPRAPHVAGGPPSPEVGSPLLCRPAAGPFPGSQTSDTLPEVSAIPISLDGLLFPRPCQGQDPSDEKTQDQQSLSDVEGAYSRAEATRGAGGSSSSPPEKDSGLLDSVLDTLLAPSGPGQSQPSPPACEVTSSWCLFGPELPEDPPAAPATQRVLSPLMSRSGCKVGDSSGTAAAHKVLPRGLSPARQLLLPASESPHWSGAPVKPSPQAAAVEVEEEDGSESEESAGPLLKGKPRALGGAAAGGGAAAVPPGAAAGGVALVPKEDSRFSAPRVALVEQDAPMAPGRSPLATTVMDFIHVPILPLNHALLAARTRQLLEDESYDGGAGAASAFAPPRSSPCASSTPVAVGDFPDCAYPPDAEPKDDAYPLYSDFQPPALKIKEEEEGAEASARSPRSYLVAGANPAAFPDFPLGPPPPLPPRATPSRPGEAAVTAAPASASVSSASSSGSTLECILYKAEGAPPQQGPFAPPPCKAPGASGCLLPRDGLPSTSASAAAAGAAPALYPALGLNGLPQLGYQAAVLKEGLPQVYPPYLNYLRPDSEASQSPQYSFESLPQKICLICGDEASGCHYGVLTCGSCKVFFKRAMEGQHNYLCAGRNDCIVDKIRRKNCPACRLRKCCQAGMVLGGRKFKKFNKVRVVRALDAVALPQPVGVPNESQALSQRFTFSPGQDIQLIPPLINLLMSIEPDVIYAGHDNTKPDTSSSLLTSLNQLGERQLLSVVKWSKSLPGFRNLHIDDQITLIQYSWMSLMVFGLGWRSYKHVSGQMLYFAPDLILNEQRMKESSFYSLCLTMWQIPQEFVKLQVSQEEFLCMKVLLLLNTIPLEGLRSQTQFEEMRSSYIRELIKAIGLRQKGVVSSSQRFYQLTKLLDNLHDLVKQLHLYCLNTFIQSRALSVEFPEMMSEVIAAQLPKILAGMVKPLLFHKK
Chain of Estrogen receptor (Homo sapiens) (P03372 whole entry, looked up): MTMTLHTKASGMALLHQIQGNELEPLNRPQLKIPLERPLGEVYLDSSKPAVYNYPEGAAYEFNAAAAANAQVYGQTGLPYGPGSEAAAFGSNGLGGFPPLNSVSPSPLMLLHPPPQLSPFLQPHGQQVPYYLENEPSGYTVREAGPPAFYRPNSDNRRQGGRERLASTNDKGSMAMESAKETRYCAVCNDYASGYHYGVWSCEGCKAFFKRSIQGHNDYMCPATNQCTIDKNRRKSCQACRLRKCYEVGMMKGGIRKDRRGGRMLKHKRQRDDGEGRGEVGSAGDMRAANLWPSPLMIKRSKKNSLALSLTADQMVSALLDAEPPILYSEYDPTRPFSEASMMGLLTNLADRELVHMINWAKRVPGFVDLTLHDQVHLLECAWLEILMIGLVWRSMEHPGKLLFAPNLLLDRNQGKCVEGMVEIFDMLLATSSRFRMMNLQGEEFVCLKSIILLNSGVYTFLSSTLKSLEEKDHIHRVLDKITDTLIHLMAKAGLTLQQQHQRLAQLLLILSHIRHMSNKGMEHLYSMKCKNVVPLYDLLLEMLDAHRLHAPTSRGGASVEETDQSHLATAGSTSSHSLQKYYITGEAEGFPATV

NCc1ccco1
inactive: Potency [1] | Potency [2] | Potency [3] | Potency [4] | outcome [5] | Potency [6] | Potency [7]

CN1CCN(CCCN2c3ccccc3Sc3ccc(C(F)(F)F)cc32)CC1
inactive: Potency [3]
active: Potency [1] 15 µM | Potency [2] 21.1 µM | Potency [4] 26.6 µM | Potency [7] 26.6 µM

CCC(=O)OC/C=C(\C)CCC=C(C)C
inactive: Potency [1] | Potency [2] | Potency [4] | Potency [8] | outcome [5] | Potency [6] | Potency [7]

Cc1cc(C)c(O)c(C(C)(C)C)c1
inactive: Potency [1] | Potency [2] | Potency [4] | outcome [5] | Potency [6] | Potency [7]

COc1cc(C(C)C)ccc1C
inactive: activity change, negative = cytotoxicity [1] 2.27% [at 19 µM] | activity change, negative = cytotoxicity [2] -0.566% [at 19 µM] | activity change, negative = inhibition [4] -0.443% [at 19 µM] | activity change, negative = cytotoxicity [8] -2.95% [at 19 µM] | activation [5] 2.45% [at 19 µM] | activity change, negative = inhibition [6] 2.91% [at 18.9 µM] | activity change, negative = cytotoxicity [7] -15.7% [at 18.9 µM]

COc1cc([C@@H]2c3cc4c(cc3[C@@H](O[C@@H]3O[C@@H]5CO[C@@H](C)O[C@H]5[C@H](O)[C@H]3O)[C@H]3COC(=O)[C@H]23)OCO4)cc(OC)c1O
inactive: Potency [1] | Potency [2] | Potency [4] | outcome [5]
active: Potency [6] 24.1 µM

CC(C)=CCC[C@H](C)CC=O
inactive: Potency [1] | Potency [2] | Potency [3] | Potency [4] | outcome [5] | Potency [6] | Potency [7]

O=[N+]([O-])c1ccc(O)c2ncccc12
active: Potency [1] 0.944 µM | Potency [6] 0.531 µM | Potency [7] 0.531 µM
inactive: Potency [4] | outcome [5]

CCOC(=O)OC(=O)OCC
inactive: Potency [1] | Potency [2] | Potency [4] | outcome [5] | Potency [6] | Potency [7]

C=CC(=O)O[C@H]1C[C@@H]2CC[C@@]1(C)C2(C)C
inactive: Potency [1] | Potency [2] | Potency [8] | outcome [5] | Potency [6] | Potency [7]

SC1CCCCC1
inactive: Potency [1] | Potency [2] | Potency [3] | Potency [4] | outcome [5] | Potency [7]

Nc1cccnc1N
inactive: Potency [1] | Potency [2] | Potency [3] | outcome [5] | Potency [6] | Potency [7]

Nc1c(Br)cc([N+](=O)[O-])cc1Br
inactive: Potency [1] | Potency [8] | outcome [5] | Potency [7]

[Cl][Eu]([Cl])[Cl]
inactive: Potency [1] | Potency [2] | Potency [8] | outcome [5] | Potency [7]

Brc1cc(Br)cc(Br)c1
inactive: Potency [1] | Potency [2] | Potency [4] | outcome [5] | Potency [6] | Potency [7]

c1ccc(-c2ccccc2-c2ccccc2)cc1
inactive: Potency [9] | Potency [8]
active: Potency [1] 68.6 µM

CCCCCCCCc1ccc(Nc2ccc(CCCCCCCC)cc2)cc1
inactive: Potency [1] | Potency [2] | Potency [3] | Potency [4] | outcome [5] | Potency [6] | Potency [7]

Clc1nc(C(Cl)(Cl)Cl)c(Cl)c(Cl)c1Cl
inactive: Potency [9] | Potency [8] | outcome [5]
active: Potency [1] 8.63 µM

Cc1cc(F)ccc1-c1cc(N2CC[C@@H](O)[C@H]2CO)ncc1N(C)C(=O)C(C)(C)c1cc(C(F)(F)F)cc(C(F)(F)F)c1
inactive: Potency [3] | Potency [4] | Potency [8] | Potency [7]
active: Potency [1] 47.8 µM | Potency [2] 53.6 µM

COc1c(Br)cc(Br)c(C)c1Br
inactive: Potency [1] | Potency [2] | Potency [3] | outcome [5] | Potency [6] | Potency [7]

CCN(CC)c1ccc2c(c1)Oc1cc(N(CC)CC)ccc1C21OC(=O)c2ccccc21
inactive: outcome [5] | Potency [6] | Potency [7]
active: Potency [1] 10.6 µM | Potency [8] 5.31 µM

CCC(C)(C)c1ccc(CC(C)CN2C[C@@H](C)O[C@@H](C)C2)cc1 (stereo partly drawn)
active: Potency [1] 26.6 µM
inactive: Potency [2] | Potency [3] | outcome [5] | Potency [6] | Potency [7]

O=C(Nc1ccc([N+](=O)[O-])cc1)Nc1ccc([N+](=O)[O-])cc1 (tested in a mixture with another compound)
active: Potency [1] 0.596 µM | Potency [7] 1.19 µM
inactive: Potency [4] | Potency [8] | outcome [5]

S=C1NC=NC2N=CNC12 (stereo not drawn)
active: Potency [1] 3.44 µM
inactive: Potency [3] | Potency [4] | Potency [8] | outcome [5]

CCCCCCCCOC(=O)c1cc(O)c(O)c(O)c1
active: Potency [1] 68.6 µM | Potency [8] 54.5 µM | Potency [6] 30.6 µM
inactive: Potency [3] | Potency [4]

O=C(O)C[C@H](O)C[C@H](O)/C=C/c1c(C2CC2)nc2ccccc2c1-c1ccc(F)cc1
active: Potency [1] 3.26 µM
inactive: cAMP activity change [3] -3.96% [at 18.9 µM, hits give high values] | activity change, negative = inhibition [4] 1.31% [at 19 µM] | activity change, negative = cytotoxicity [8] 8.43% [at 19 µM] | activation [5] -0.575% [at 19 µM]

CN1CCN(c2ccccc2/C=C2\SCCN(c3ccc(Cl)c(Cl)c3)C2=O)CC1
active: Potency [1] 30.6 µM | Potency [2] 61.1 µM | Potency [8] 68.6 µM

ClC(c1ccccc1)(c1ccccc1)c1ccccc1
inactive: Potency [1] | Potency [2] | Potency [8] | outcome [5] | Potency [7]

c1ccc(-c2ccc(C(c3ccccc3)n3ccnc3)cc2)cc1 (stereo not drawn)
inactive: Potency [8]
active: Potency [1] 29.8 µM | Potency [6] 5.96 µM | Potency [7] 9.44 µM

Cc1cc(Br)ccc1NC(=O)CCl
inactive: Potency [3] | Potency [4] | outcome [5]
active: Potency [1] 30.6 µM | Potency [2] 30.6 µM | Potency [7] 15.4 µM
